# According to PubChem BioAssay:
# Records with an inconclusive call do not appear. Active and inactive are the calls of the source.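 The calls were made as follows, unless noted: active = GFP response above 150% of the DMSO control; inconclusive = Fewer than 70 cells counted for a yeast strain; inactive = the rest.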
# Columns and labels:
# [1] = rapamycin-like changes in RPL19A-GFP expression – cell-based, S. cerevisiae, multiplex flow cytometry, primary screen (AID 1862; in the data active = percent of DMSO control GFP below about 86%;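 also: lower values mimic rapamycin by blocking the RPL19A rise seen in DMSO cells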); conditions: S. cerevisiae RPL19A-GFP strain, flow cytometry fluorescence, 3 h; at 10 µM; stronger effect = lower value
# [2] = TOR pathway GLN3 branch reporter MEP2-GFP changes – S. cerevisiae, multiplex flow cytometry, primary screen (AID 1867;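 active = GFP response, as percent of the DMSO control, above the screen-wide mean plus 3 SD, about 139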;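 also: median GFP channel fluorescence of barcode-gated MEP2-GFP cells measured by flow cytometry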); conditions: S. cerevisiae MEP2-GFP strain, 3 h, at 10 µM, stronger effect = higher value, 100% means same as DMSO wells
# [3] = TOR pathway RTG branch CIT2 reporter changes – S. cerevisiae, GFP fusion, multiplex flow cytometry, primary screen (AID 1870;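 active = percent response above a set limit, the screen-wide mean plus 3 SD, cut at about 130% in these data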;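 also: barcoded CIT2-GFP strain pooled with four other GFP strains with rapamycin as positive control; median GFP fluorescence per well over plate mean of DMSO wells so 100% = DMSO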); conditions: S. cerevisiae CIT2-GFP expression, 3 h, at 10 µM, stronger effect = higher value
# [4] = TOR pathway LAP4-GFP level changes – S. cerevisiae, multiplex flow cytometry, primary screen (AID 1873;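 active = GFP signal, as percent of the solvent control, above the screen mean plus 3 SD, about 149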); conditions: S. cerevisiae LAP4-GFP expression, 3 h, at 10 µM, stronger effect = higher value
# [5] = yeast AGP1-GFP level changes, GLN3 branch – cell-based, multiplex flow cytometry, S. cerevisiae, primary screen (AID 1887;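 active = GFP signal above the screen-wide mean plus 3 SD, that is over about 124.5% of the solvent control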;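 also: AGP1-GFP fusion strain of S. cerevisiae within a five-strain barcoded multiplex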); conditions: 3 h, at 10 µM, stronger effect = higher value
# [6] = hit retest on RPL19A-GFP reporter strain – cell-based, S. cerevisiae, flow cytometry, cherry picks, mother/daughter gates, confirmation (AID 2270;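 active = GFP response below 50% of the DMSO control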); conditions: 3 h, at 10 µM, stronger effect = lower value, 100 = same GFP as DMSO wells
# [7] = yeast TOR pathway reporter LAP4-GFP change – cell-based, cherry picks, flow cytometry, mother/daughter gates, confirmation (AID 2271;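 active = GFP response above 150% of the DMSO control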;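 also: ratio of sample to DMSO plate mean so 100% equals DMSO level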); conditions: S. cerevisiae LAP4-GFP strain, 3 h, at 10 µM, stronger effect = higher value, 100 means same as DMSO control
# [8] = TOR pathway reporter MEP2-GFP, retest of hits – S. cerevisiae, flow cytometry GFP, cherry picks, confirmation (AID 2272);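 also: ratio of well signal to plate DMSO mean so 100% equals DMSO level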; conditions: S. cerevisiae MEP2-GFP strain, 3 h, at 10 µM, stronger effect = higher value
# [9] = TOR pathway CIT2 reporter hit retest – S. cerevisiae, GFP fusion, cherry picks, mother/daughter gates, confirmation (AID 2274;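 active = GFP response above 150% of the DMSO level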); conditions: S. cerevisiae CIT2-GFP strain, flow cytometry, 3 h, at 10 µM, stronger effect = higher value
# [10] = reduced mouse 2C T cell binding to pMHC/ICAM-1 vesicles – MLPCN validation set, flow cytometry, LFA-1/ICAM-1 modulator project, pilot screen (AID 2523;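 active = response below a set limit, under 55% cells CD8-positive and vesicle-bound, and CD8 cells' 90th-percentile brightness under 279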;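 as to vesicle binding response: mean PE anti-B7-1 fluorescence of CD8+ cells relative to row control; 100% = QL9-loaded vesicles with DMSO vehicle in the same plate row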); conditions: 2C mouse CD8+ T cells, at 7 µM, stronger effect = lower value; double positive events: measured here: CD8+/vesicle+ event percentage
# [11] = molecular target: Integrin beta-1 (Homo sapiens) + Integrin alpha-4 (Homo sapiens) (UniProt P13612+P05556); assay: alpha4beta1 integrin LIBS antibody binding reduction – U937 cells, HUTS-21 mAb, flow cytometry, validation set, VLA-4 allosteric modulator project, pilot screen (AID 2674;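 active = inhibition above 50%, about 3 SD of the validation set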;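 also: antibody binding induced by the VLA-4 ligand LDV present at three times its Kd; 0% = LDV ligand with antibody and no compound and 100% = antibody without LDV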); conditions: HUTS-21 LIBS mAb binding, at 6.7 µM, stronger effect = higher value, binding induced by LDV ligand
# [12] = calorie-restriction mimetic ROS inhibitors, yeast – validation compound set, pilot screen (AID 2706;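 active = superoxide response below 65% of plate, a cut near 3 SD across the whole screen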;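 also: yeast exposed to compound for one week at 30 degrees C before staining; 100% = mean of all compound wells on the same plate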); conditions: S. cerevisiae aging, superoxide DHE fluorescence; at 10 µM; stronger effect = lower value
# [13] = molecular target: Beta-adrenergic receptor kinase 1 (Homo sapiens) (UniProt P25098); assay: GRK2 binders displacing RNA aptamer, biochemical, validation, human GRK2, bead flow cytometry (AID 488806;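 active = aptamer binding inhibition above 30%, about 3 SD of noise from non-fluorescent compounds; inactive = inhibition at or below 30%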); conditions: bead-bound GRK2, FAM-aptamer displacement, at 10 µM, stronger effect = higher value
# [14] = molecular target: Beta-2 adrenergic receptor (Homo sapiens) (UniProt P07550); assay: agonist-induced loss of surface beta2AR – cell-based, FAP fluorogen, flow cytometry, validation set, pilot screen (AID 504459;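 active = percent response above 42, roughly 3 SD of non-fluorescent test compounds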;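 also: agonist-driven loss of surface beta2AR via internalization measured by FAP dye flow cytometry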); conditions: Am2.2-beta2AR cells, at 10 µM, stronger effect = higher value
# [15] = molecular target: AP-2 complex subunit beta (Homo sapiens) (UniProt P63010); assay: beta-arrestin/AP2 interaction blockers – biochemical, validation set, GST-AP2 beads, flow cytometry, pilot screen (AID 504541;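 active = inhibition above 54%, about 3 SD of non-fluorescent compounds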;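 also: AP2 carries R879A mutation and is captured from E. coli lysate; bead-bound FITC arrestin peptide fluorescence measuring arrestin peptide binding to AP2; 0% = DMSO wells and 100% = excess unlabeled arrestin peptide control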); conditions: FITC arrestin peptide, at 10 µM, stronger effect = higher value, AP2 beta2 appendage fragment, R879A mutant
# [16] = cytosolic pH regulators acting via V-ATPase – S. cerevisiae, pHLuorin, HTS validation (AID 504600; in the data active = response above about 15%;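 also: plate controls were DMSO for no effect and reference compound for full effect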); conditions: V-ATPase proton transport, at 10 µM, stronger effect = higher value
# [17] = system: anti-desmoglein-3 scFv antibody binding to human DSG3; assay: blockers of pathogenic pemphigus antibody–desmoglein-3 binding – biochemical, validation compound set, bead-based, flow cytometry, pilot screen (AID 588368;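 active = binding below the plate cutoff, the plate median minus 3 SD, with a reading above zero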;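 also: signal is the median channel fluorescence of bead-bound GFP antibody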); conditions: Protein G beads, DSG3-Fc, scFv-GFP binding, at 10 µM, stronger effect = lower value
# [18] = Nile Red efflux blockade in pump-expressing yeast – validation compound set, multiplex, phenotypic, pilot screen (AID 588506;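 active = efflux inhibition above 0.42, the validation set average plus 4 SD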;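 also: Nile Red retained in cells so higher fluorescence means more efflux inhibition; 0 = negative control wells and 1 = enniatin B 25 µM full block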); conditions: S. cerevisiae pump-expressing triplex, Nile Red efflux flow cytometry; at 10 µM; stronger effect = higher value; the pumps come from Candida albicans
# [19] = molecular target: ATP-binding cassette sub-family B member 6 (Homo sapiens) (UniProt Q9NP58); assay: blockers of ABCB6-driven porphyrin uptake – K562-ABCB6 cells, flow cytometry, validation set, pilot screen (AID 588550;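 active = inhibition above the screen-wide mean plus 3 SD, about 51%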;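 also: 0% = DMSO wells and 100% = benzethonium chloride 70 µM positive control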); conditions: K562-ABCB6 porphyrin accumulation, 1 h, at 10 µM, stronger effect = higher value
# [20] = AML differentiation inducers, ER-HoxA9 marrow cells – cell-based, GFP/MAC1 double positive, flow cytometry, validation set, primary screen (AID 588685;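 active = differentiation response of at least 50%, scaled between solvent and reference control, from cells with both markers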;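 also: compound exposure lasts four days before antibody staining and flow analysis; 0% = DMSO wells and 100% = 5 µM fulvestrant positive control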); conditions: stronger effect = higher value, normalized: vehicle 0, fulvestrant 100
# [21] = measured here: daughter cell gate
# [22] = measured here: mother cell gate
# [23] = measured here: daughter cell gate response
# [24] = measured here: mother cell gate response
# Sequence of Beta-adrenergic receptor kinase 1 (Homo sapiens) (P25098 whole entry, looked up): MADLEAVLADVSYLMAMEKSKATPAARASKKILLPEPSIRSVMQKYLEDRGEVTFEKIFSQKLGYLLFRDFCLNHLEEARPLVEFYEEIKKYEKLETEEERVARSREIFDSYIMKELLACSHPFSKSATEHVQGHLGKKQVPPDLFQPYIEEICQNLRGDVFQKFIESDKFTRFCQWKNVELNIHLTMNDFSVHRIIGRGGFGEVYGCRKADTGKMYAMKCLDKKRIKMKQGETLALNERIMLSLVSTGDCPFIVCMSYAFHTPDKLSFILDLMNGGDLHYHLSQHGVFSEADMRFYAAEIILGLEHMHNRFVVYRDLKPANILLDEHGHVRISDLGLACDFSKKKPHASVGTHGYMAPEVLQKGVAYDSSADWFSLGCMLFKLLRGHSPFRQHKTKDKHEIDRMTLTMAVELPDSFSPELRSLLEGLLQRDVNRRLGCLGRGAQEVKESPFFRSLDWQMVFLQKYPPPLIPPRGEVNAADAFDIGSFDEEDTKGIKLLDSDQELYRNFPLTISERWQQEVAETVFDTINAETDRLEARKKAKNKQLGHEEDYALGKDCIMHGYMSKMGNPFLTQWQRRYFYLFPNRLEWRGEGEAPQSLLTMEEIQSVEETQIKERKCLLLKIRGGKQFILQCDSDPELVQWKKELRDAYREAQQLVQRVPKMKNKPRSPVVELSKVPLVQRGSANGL
# Sequence of Integrin beta-1 (Homo sapiens) + Integrin alpha-4 (Homo sapiens) (P05556 whole entry, looked up): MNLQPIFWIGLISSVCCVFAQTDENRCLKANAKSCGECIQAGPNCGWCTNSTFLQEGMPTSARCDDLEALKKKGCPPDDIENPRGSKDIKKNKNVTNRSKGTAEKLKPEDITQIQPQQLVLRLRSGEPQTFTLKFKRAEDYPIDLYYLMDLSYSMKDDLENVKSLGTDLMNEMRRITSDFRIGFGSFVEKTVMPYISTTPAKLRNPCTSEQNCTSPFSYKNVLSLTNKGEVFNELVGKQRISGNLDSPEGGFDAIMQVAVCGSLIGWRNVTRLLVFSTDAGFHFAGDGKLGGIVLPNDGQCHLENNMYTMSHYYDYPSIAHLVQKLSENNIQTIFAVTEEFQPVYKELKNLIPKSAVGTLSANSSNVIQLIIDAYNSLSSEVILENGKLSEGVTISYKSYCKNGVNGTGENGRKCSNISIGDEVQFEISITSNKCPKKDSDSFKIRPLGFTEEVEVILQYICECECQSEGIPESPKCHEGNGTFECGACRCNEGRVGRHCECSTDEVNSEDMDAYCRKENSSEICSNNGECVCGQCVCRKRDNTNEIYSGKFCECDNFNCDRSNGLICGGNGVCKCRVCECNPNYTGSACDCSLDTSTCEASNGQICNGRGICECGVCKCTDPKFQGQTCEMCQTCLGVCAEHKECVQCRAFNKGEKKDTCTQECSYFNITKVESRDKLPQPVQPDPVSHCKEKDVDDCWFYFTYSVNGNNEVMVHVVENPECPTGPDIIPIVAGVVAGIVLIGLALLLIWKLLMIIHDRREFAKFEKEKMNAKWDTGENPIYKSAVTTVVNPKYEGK
# Sequence of Integrin beta-1 (Homo sapiens) + Integrin alpha-4 (Homo sapiens) (P13612 whole entry, looked up): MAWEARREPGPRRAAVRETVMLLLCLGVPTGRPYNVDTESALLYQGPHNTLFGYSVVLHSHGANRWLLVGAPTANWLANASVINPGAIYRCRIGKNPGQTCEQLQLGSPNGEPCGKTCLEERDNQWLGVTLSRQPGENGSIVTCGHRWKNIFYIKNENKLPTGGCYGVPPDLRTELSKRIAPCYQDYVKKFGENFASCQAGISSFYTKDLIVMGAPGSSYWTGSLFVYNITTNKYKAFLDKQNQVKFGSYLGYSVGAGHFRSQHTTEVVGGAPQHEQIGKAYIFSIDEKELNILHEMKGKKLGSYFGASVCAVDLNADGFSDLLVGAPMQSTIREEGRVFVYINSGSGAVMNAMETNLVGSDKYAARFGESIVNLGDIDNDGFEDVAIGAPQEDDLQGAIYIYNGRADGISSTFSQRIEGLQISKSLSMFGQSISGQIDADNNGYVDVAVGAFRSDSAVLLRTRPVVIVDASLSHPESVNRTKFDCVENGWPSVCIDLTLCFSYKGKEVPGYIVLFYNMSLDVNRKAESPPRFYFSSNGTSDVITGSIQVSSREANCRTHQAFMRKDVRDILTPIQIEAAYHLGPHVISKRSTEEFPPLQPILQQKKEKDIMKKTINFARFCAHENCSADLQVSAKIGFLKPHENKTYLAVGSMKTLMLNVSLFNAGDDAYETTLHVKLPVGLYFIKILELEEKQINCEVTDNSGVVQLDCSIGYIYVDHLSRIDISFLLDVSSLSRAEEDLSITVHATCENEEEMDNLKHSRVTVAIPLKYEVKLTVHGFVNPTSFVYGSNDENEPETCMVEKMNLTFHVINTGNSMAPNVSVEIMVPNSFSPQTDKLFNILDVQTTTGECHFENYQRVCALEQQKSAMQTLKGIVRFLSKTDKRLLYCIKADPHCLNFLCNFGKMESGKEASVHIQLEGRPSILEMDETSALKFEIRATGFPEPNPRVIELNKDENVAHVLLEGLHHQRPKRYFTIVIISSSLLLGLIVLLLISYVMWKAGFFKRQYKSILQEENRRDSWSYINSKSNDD
# Sequence of Beta-2 adrenergic receptor (Homo sapiens) (P07550 whole entry, looked up): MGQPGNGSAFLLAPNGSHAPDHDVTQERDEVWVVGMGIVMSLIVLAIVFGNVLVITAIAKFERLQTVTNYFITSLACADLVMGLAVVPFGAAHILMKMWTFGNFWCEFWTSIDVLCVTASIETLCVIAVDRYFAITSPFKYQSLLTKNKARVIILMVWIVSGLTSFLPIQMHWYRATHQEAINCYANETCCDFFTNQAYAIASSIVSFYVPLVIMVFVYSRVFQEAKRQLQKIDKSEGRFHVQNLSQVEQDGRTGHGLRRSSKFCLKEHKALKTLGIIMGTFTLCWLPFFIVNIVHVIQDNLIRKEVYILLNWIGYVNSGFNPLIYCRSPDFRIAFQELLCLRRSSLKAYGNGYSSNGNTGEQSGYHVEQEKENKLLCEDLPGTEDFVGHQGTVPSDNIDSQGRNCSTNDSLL
# Sequence of AP-2 complex subunit beta (Homo sapiens) (P63010 whole entry, looked up, the tested form may be a part, one chain of several): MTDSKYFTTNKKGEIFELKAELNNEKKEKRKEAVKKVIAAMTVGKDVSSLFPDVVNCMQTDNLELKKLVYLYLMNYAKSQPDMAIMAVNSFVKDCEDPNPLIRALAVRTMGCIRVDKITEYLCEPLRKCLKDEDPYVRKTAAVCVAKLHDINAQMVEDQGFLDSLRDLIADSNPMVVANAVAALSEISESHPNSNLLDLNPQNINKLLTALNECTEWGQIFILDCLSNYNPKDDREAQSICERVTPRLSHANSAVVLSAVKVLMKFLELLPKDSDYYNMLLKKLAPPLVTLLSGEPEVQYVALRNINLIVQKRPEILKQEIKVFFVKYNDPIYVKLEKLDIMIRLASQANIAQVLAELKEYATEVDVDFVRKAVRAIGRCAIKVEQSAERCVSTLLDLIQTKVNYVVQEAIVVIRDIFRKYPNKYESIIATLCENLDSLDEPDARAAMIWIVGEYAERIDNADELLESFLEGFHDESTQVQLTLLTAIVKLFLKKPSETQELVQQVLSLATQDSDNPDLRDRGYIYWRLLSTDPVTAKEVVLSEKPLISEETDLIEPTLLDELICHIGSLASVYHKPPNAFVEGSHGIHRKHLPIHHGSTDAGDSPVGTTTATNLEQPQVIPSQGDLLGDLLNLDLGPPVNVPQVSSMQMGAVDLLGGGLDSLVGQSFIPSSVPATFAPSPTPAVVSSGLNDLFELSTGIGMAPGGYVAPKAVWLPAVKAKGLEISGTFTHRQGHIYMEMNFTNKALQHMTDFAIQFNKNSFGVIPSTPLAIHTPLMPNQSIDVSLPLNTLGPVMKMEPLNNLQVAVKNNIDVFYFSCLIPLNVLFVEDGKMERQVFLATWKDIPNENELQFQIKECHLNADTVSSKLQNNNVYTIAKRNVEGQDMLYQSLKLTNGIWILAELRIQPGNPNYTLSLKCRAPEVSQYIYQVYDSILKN
# Sequence of ATP-binding cassette sub-family B member 6 (Homo sapiens) (Q9NP58 whole entry, looked up): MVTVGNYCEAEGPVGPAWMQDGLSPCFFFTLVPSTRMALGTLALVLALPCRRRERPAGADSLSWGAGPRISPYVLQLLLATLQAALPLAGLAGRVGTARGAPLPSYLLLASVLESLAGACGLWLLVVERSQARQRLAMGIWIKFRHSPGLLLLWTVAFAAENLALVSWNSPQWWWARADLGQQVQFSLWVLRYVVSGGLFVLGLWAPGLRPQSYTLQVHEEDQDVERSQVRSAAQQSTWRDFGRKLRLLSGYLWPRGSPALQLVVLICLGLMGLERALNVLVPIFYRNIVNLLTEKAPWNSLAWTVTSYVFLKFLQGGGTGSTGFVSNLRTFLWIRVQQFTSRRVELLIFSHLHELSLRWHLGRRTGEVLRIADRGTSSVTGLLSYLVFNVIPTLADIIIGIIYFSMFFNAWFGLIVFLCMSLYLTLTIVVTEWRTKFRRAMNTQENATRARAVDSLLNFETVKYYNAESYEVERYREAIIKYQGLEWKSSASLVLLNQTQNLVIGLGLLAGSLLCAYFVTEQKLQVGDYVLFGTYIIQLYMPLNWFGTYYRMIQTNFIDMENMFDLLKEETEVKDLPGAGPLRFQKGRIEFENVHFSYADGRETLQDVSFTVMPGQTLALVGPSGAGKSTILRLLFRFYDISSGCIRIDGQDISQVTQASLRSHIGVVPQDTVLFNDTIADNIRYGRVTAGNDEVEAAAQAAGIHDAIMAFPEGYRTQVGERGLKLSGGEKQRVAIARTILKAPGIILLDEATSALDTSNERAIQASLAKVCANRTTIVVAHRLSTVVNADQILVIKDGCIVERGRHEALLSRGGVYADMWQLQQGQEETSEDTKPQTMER
structure (smiles),measurement,setting,value
C#C[C@]1(O)CC[C@H]2[C@@H]3CCC4=CC(=O)CC[C@@H]4[C@H]3CC[C@@]21CC,percent of DMSO control GFP,[1],96.3% (inactive)
same,GFP response vs DMSO,[2],96.6% (inactive)
same,percent response of DMSO control,[3],97.7% (inactive)
same,GFP response vs DMSO,[4],107% (inactive)
same,"GFP response, % of DMSO",[5],103% (inactive)
same,GFP response vs DMSO,[6],101% (inactive)
same,GFP response vs DMSO,[6]; [21],98.7%
same,GFP response vs DMSO,[6]; [22],101%
same,GFP response relative to DMSO,[7],101% (inactive)
same,GFP response relative to DMSO,[7]; [23],102%
same,GFP response relative to DMSO,[7]; [24],103%
same,GFP response vs DMSO,[8],95.7% (inactive)
same,"GFP response, % of DMSO",[9],102% (inactive)
same,"GFP response, % of DMSO",[9]; [21],99.7%
same,"GFP response, % of DMSO",[9]; [22],102%
same,double positive events,[10],62.5%
same,vesicle binding response,[10],142% (inactive)
same,inhibition,[11],15.1% (inactive)
same,superoxide response (% of plate),[12],92.6% (inactive)
same,aptamer binding inhibition,[13],8% (inactive)
same,response,[14],-17.9% (inactive)
same,inhibition,[15],-1.43% (inactive)
same,response,[16],1.52% (inactive)
same,binding (% of control),[17],98% (inactive)
same,efflux inhibition (fraction of control),[18],-0.04 (inactive)
same,inhibition,[19],7% (inactive)
same,differentiation response,[20],2.89% (inactive)
CCCCN(CCCC)CCCOC(=O)c1ccc(N)cc1,percent of DMSO control GFP,[1],92% (inactive)
same,GFP response vs DMSO,[2],150% (active)
same,percent response of DMSO control,[3],115% (inactive)
same,GFP response vs DMSO,[4],82% (inactive)
same,"GFP response, % of DMSO",[5],81.7% (inactive)
same,GFP response vs DMSO,[6],97.6% (inactive)
same,GFP response vs DMSO,[6]; [21],97.4%
same,GFP response vs DMSO,[6]; [22],98%
same,GFP response relative to DMSO,[7],94.1% (inactive)
same,GFP response relative to DMSO,[7]; [23],97.6%
same,GFP response relative to DMSO,[7]; [24],94%
same,GFP response vs DMSO,[8],98.3% (inactive)
same,"GFP response, % of DMSO",[9],99.7% (inactive)
same,"GFP response, % of DMSO",[9]; [21],101%
same,"GFP response, % of DMSO",[9]; [22],99.7%
same,double positive events,[10],64.8%
same,vesicle binding response,[10],181% (inactive)
same,inhibition,[11],0.64% (inactive)
same,superoxide response (% of plate),[12],92.8% (inactive)
same,aptamer binding inhibition,[13],0% (inactive)
same,response,[14],-0.26% (inactive)
same,inhibition,[15],6.38% (inactive)
same,response,[16],-2.47% (inactive)
same,binding (% of control),[17],104% (inactive)
same,efflux inhibition (fraction of control),[18],0.05 (inactive)
same,inhibition,[19],9% (inactive)
same,differentiation response,[20],1.64% (inactive)
CCOc1cc(C=O)ccc1OCCSc1ccc(C)cc1,percent of DMSO control GFP,[1],94.6% (inactive)
same,GFP response vs DMSO,[2],103% (inactive)
same,percent response of DMSO control,[3],77.8% (inactive)
same,GFP response vs DMSO,[4],168% (active)
same,"GFP response, % of DMSO",[5],101% (inactive)
same,GFP response vs DMSO,[6],92.9% (inactive)
same,GFP response vs DMSO,[6]; [21],87.7%
same,GFP response vs DMSO,[6]; [22],96.4%
same,GFP response relative to DMSO,[7],131% (inactive)
same,GFP response relative to DMSO,[7]; [23],122%
same,GFP response relative to DMSO,[7]; [24],137%
same,GFP response vs DMSO,[8],116% (inactive)
same,"GFP response, % of DMSO",[9],93.5% (inactive)
same,"GFP response, % of DMSO",[9]; [21],92.7%
same,"GFP response, % of DMSO",[9]; [22],93.3%
same,double positive events,[10],60.1%
same,vesicle binding response,[10],185% (inactive)
same,inhibition,[11],9.13% (inactive)
same,superoxide response (% of plate),[12],108% (inactive)
same,aptamer binding inhibition,[13],4% (inactive)
same,response,[14],5.33% (inactive)
same,inhibition,[15],-9.69% (inactive)
same,response,[16],5.17% (inactive)
same,binding (% of control),[17],98.9% (inactive)
same,efflux inhibition (fraction of control),[18],0.08 (inactive)
same,inhibition,[19],5% (inactive)
same,differentiation response,[20],-16.8% (inactive)
